Reference: PubChem BioAssay (NCATS)
Inconclusive results are not listed. Where a call stands in place of a potency, no number is given. Active and inactive are the calls of the source. The call rests on the fitted dose curve.
Potency means the concentration at half of the fitted maximal effect.

These compounds were tested against Nucleoprotein (Lymphocytic choriomeningitis virus (strain Armstrong)) (UniProt P09992) (assay: qHTS for Inhibitors of the Functional Ribonucleoprotein Complex (vRNP) of Lymphocytic Choriomeningitis Arenaviruses (LCMV): LCMV Primary Screen - GLuc reporter signal (AID 1347086; further: nearly all actives have a fitted effect of over 70% in size)). Details: LCMV minigenome vRNP cell assay, Gaussia luciferase reporter; series mostly up to 57.5 µM.
Nucleoprotein (Lymphocytic choriomeningitis virus (strain Armstrong)), sequence (P09992 whole entry, looked up): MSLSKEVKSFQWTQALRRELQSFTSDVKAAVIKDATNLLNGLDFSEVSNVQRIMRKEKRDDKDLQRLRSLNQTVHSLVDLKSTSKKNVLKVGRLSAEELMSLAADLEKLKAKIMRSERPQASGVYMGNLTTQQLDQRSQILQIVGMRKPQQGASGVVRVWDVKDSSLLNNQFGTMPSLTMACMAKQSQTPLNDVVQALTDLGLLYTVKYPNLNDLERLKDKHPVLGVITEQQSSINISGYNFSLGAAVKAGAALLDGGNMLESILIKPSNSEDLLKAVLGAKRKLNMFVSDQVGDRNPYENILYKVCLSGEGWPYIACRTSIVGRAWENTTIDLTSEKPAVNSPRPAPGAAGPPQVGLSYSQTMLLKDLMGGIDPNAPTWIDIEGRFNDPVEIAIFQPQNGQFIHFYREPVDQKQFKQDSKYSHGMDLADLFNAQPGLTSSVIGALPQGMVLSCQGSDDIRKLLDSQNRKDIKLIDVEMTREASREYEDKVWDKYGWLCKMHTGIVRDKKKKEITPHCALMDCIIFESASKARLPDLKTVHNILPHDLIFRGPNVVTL
`CC[C@@H]1[C@@H](C)O[C@@](O)([C@@H](C)[C@H](O)[C@H](C)[C@H]2OC(=O)C=CC=C[C@@H](C)[C@@H]([C@@H](C)[C@@H](O)[C@H](C)[C@@]3(O)C[C@H](O[C@H]4C[C@H](O)[C@H](O)[C@H](C)O4)[C@H](CC)[C@@H](C)O3)OC(=O)C=CC=C[C@@H]2C)C[C@H]1O[C@H]1C[C@H](O)[C@H](O)[C@H](C)O1` was tested, and the Potency was 13.7 µM (active).
`CCOC(=O)Nc1ccc(NCc2ccc(F)cc2)cc1N` was tested, and the Potency was 1.53 µM (active).
`COc1cc(C(O)CN)ccc1O` (configuration not stated) was tested, and the Potency was “inactive”.
`O=S(=O)(F)Cc1ccccc1` was tested, and the Potency was “inactive”.
In the case of `COc1ccc2c(c1)[C@]13CCCCC1C(C2)N(C)CC3` (some centres not stated), the Potency is reported as “inactive”.
In the case of `CC(C)[C@]12O[C@@H]1[C@@H]1O[C@]13[C@]1(O[C@H]1C[C@@H]1C4=C(CC[C@@]13C)C(=O)OC4)[C@H]2O`, the Potency is reported as “inactive”.
With `O=C(Oc1ccc([N+](=O)[O-])cc1)N1CCN(Cc2cccc(Oc3ccccc3)c2)CC1` the Potency was 6.85 µM (active).
`Clc1ccccc1C(c1ccccc1)(c1ccccc1)n1cccn1` was tested, and the Potency was “inactive”.
For `CC1=C(O)C(=O)C=C2C1=CC=C1[C@@]2(C)CC[C@@]2(C)[C@@H]3C[C@](C)(C(=O)O)CC[C@]3(C)CC[C@]12C`, the Potency was 7.69 µM (active).
In the case of `COc1cc([C@@H]2c3cc4c(cc3[C@@H](O)C3COC(=O)C32)OCO4)cc(OC)c1O` (some centres not stated), the Potency is reported as 0.153 µM (active).
`CC(C)(O)C=CC(=O)[C@](C)(O)[C@H]1[C@H](O)C[C@]2(C)[C@@H]3CC=C4[C@@H](C=C(O)C(=O)C4(C)C)[C@]3(C)C(=O)C[C@@]12C` was tested, and the Potency was 10.9 µM (active).
With `CCOC(=O)c1c(C(C#N)=CN)c2ccc(Cl)c(Cl)c2n1C` the Potency was “inactive”.
